Results on four compounds are retold here after PubChem BioAssay (EPA / NIEHS).

What all share (details): mRNA level, 48 h; actives raise or lower the signal
Read-out in one test: CYP2C9 (gene 1559)
Nature of the test: LTEA_HepaRG_CYP2C9: Life Technologies and Expression Analysis (LTEA) Assay for CYP2C9 using HepaRG (AID 2283484). A digest of the protocol:
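Differentiated human HepaRG cells were exposed 48 h in serum-free induction medium to eight half-log concentrations up to 100 uM in 0.5% DMSO. CYP2C9 mRNA was measured by qRT-PCR, normalized to ACTB, GAPDH and POLR2A, and fitted bidirectionally against DMSO.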

Read-out in the next test: CYP2E1 (gene 1571)
Nature of the test: LTEA_HepaRG_CYP2E1: Life Technologies and Expression Analysis (LTEA) Assay for CYP2E1 using HepaRG (AID 2283485). A digest of the protocol:
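Human liver line HepaRG, plated 48 h, then serum-free induction medium + chemical x 48 h; 8-pt CRC from 100 uM, half-log, 0.5% DMSO, n=2. Readout: CYP2E1 mRNA qRT-PCR vs ACTB/GAPDH/POLR2A; bidirectional fit vs DMSO.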

Read-out in the next test: CYP4A11 (gene 1579)
Nature of the test: LTEA_HepaRG_CYP4A11: Life Technologies and Expression Analysis (LTEA) Assay for CYP4A11 using HepaRG (AID 2283486). The essentials: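 CYP4A11 transcript levels were quantified by TaqMan qRT-PCR after HepaRG human liver cells were treated for 48 hours with test chemicals (top 100 uM, half-log dilutions, 0.5% DMSO). Gain or loss of signal was fitted relative to DMSO.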

Read-out in test [1]: Cytochrome P450 3A4 (Homo sapiens) (UniProt P08684)
Nature of the test: LTEA_HepaRG_CYP3A4: Life Technologies and Expression Analysis (LTEA) Assay for CYP3A4 using HepaRG (AID 2283487). A digest of the protocol: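 In a human hepatic line (HepaRG), duplicate wells were treated 48 h with up to 100 uM chemical in half-log dilutions. Endpoint: CYP3A4 mRNA induction or loss relative to 0.5% DMSO vehicle, by qRT-PCR.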

Read-out in test [2]: DNA damage-inducible transcript 3 (DDIT3), DDIT3 (gene 1649)
Nature of the test: LTEA_HepaRG_DDIT3: Life Technologies and Expression Analysis (LTEA) Assay for DNA damage-inducible transcript 3 (DDIT3) using HepaRG (AID 2283488). The essentials: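 HepaRG plated 48 h, switched to serum-free induction medium, dosed 48 h (100 uM top, half-log, 8 pts, 0.5% DMSO, n=2); RNA isolated; DDIT3 by qRT-PCR; bidirectional curve fit vs DMSO.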

Read-out in test [3]: Pro-epidermal growth factor (Homo sapiens) (UniProt P01133)
Nature of the test: LTEA_HepaRG_EGF: Life Technologies and Expression Analysis (LTEA) Assay for Epidermal growth factor (EGF) using HepaRG (AID 2283489). A digest of the protocol:
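qRT-PCR readout of EGF transcript after 48 h chemical exposure of HepaRG cells; eight concentrations from 100 uM down in half-log steps, duplicate wells, 0.5% DMSO vehicle. Bidirectional curve fitting against DMSO baseline.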

Read-out in test [4]: Early growth response protein 1 (EGR1) transcription factor, EGR1 (gene 1958)
Nature of the test: LTEA_HepaRG_EGR1: Life Technologies and Expression Analysis (LTEA) Assay for Early growth response protein 1 (EGR1) transcription factor using HepaRG (AID 2283490). A digest of the protocol: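 Differentiated human HepaRG cells in serum-free induction medium were exposed in duplicate for 48 h to eight concentrations (top 100 uM, half-log steps) in 0.5% DMSO. EGR1 mRNA was quantified by qRT-PCR, normalized to ACTB, GAPDH and POLR2A, and fitted bidirectionally versus DMSO.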

Read-out in test [5]: Ezrin (EZR), EZR (gene 7430)
Nature of the test: LTEA_HepaRG_EZR: Life Technologies and Expression Analysis (LTEA) Assay for Ezrin (EZR) using HepaRG (AID 2283491). The essentials:
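Gain or loss of EZR mRNA is scored relative to 0.5% DMSO in human HepaRG cultures treated 48 h with test chemicals in duplicate, eight half-log concentrations from 100 uM.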

Read-out in another test: CYP3A5 (gene 1577)
Nature of the test: LTEA_HepaRG_CYP3A5: Life Technologies and Expression Analysis (LTEA) Assay for CYP3A5 using HepaRG (AID 2283493). A digest of the protocol:
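HepaRG plated 48 h, switched to serum-free induction medium, chemicals added 48 h (max 100 uM, half-log, 0.5% DMSO). RNA isolated; CYP3A5 by TaqMan qRT-PCR. Gain/loss vs DMSO.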

Read-out in test [6]: Fatty Acid-Binding Protein 1 (FABP1), FABP1 (gene 2168)
Nature of the test: LTEA_HepaRG_FABP1: Life Technologies and Expression Analysis (LTEA) Assay for Fatty Acid-Binding Protein 1 (FABP1) using HepaRG (AID 2283494). A digest of the protocol: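 Differentiated human HepaRG cells were exposed in duplicate for 48 h in serum-free induction medium to 8-point half-log concentration series topping at 100 uM in 0.5% DMSO. FABP1 mRNA measured by TaqMan qRT-PCR, normalized to ACTB/GAPDH/POLR2A; bidirectional fit versus DMSO.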

Read-out in test [7]: Cytochrome P450 4A22 (Homo sapiens) (UniProt Q5TCH4)
Nature of the test: LTEA_HepaRG_CYP4A22: Life Technologies and Expression Analysis (LTEA) Assay for Cytochrome P450 4A22 (CYP4A22) using HepaRG (AID 2283495). A digest of the protocol:
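HepaRG, 48 h post-plating -> serum-free induction medium; dosed 48 h, duplicate, 8 conc. (100 uM top, half-log), 0.5% DMSO. Readout: CYP4A22 mRNA by qRT-PCR, ACTB/GAPDH/POLR2A normalization; gain/loss fit relative to DMSO.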

Read-out in test [8]: Cytochrome P450 7A1 (Homo sapiens) (UniProt P22680)
Nature of the test: LTEA_HepaRG_CYP7A1: Life Technologies and Expression Analysis (LTEA) Assay for Cytochrome P450 7A1 (CYP7A1) using HepaRG (AID 2283496). The essentials: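 HepaRG cells plated 48 h, then switched to serum-free induction medium and exposed in duplicate for 48 h to 8-point half-log series from 100 uM in 0.5% DMSO. CYP7A1 mRNA by qRT-PCR (TaqMan), normalized to ACTB/GAPDH/POLR2A; bidirectional fit versus DMSO.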

Read-out in test [9]: Glutathione S-Transferase (GSTA2), GSTA2 (gene 2939)
Nature of the test: LTEA_HepaRG_GSTA2: Life Technologies and Expression Analysis (LTEA) Assay for Glutathione S-Transferase (GSTA2) using HepaRG (AID 2283497). A digest of the protocol:
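Human HepaRG cells, plated 48 h, then exposed in serum-free induction medium for 48 h to eight half-log concentrations up to 100 uM in 0.5% DMSO, duplicate. GSTA2 mRNA by qRT-PCR, normalized to ACTB/GAPDH/POLR2A; bidirectional fit versus DMSO.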

Read-out in test [10]: Glutamate-cysteine ligase catalytic (GCLC), GCLC (gene 2729)
Nature of the test: LTEA_HepaRG_GCLC: Life Technologies and Expression Analysis (LTEA) Assay for Glutamate-cysteine ligase catalytic (GCLC) using HepaRG (AID 2283498). The essentials: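 Differentiated human HepaRG cells, plated 48 h then switched to serum-free induction medium, were exposed in duplicate for 48 h to 8 half-log concentrations topping at 100 uM in 0.5% DMSO. GCLC mRNA was quantified by qRT-PCR against ACTB, GAPDH and POLR2A.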

Read-out in test [11]: growth arrest and DNA damage 45 (GADD45G), GADD45G (gene 10912)
Nature of the test: LTEA_HepaRG_GADD45G: Life Technologies and Expression Analysis (LTEA) Assay for growth arrest and DNA damage 45 (GADD45G) using HepaRG (AID 2283499). A digest of the protocol:
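HepaRG, 48 h exposure, top 100 uM, half-log 8-point series, 0.5% DMSO vehicle, duplicates. Readout: GADD45G transcript by qRT-PCR (Fluidigm array), housekeeping-normalised (ACTB/GAPDH/POLR2A). Bidirectional curve fit vs DMSO baseline.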

Read-out in test [12]: Glutamate-cysteine ligase regulatory (GCLM), GCLM (gene 2730)
Nature of the test: LTEA_HepaRG_GCLM: Life Technologies and Expression Analysis (LTEA) Assay for Glutamate-cysteine ligase regulatory (GCLM) using HepaRG (AID 2283500). A digest of the protocol: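 Cells were plated, cultured 48 h, switched to serum-free induction medium, then dosed in duplicate for 48 h at eight half-log concentrations up to 100 uM. RNA was then profiled by qRT-PCR; gain or loss versus DMSO was fitted.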

Read-out in test [13]: Heat shock 70 kDa protein 1 (HSPA1A), gene 3303
Nature of the test: LTEA_HepaRG_HSPA1A: Life Technologies and Expression Analysis (LTEA) Assay for Heat shock 70 kDa protein 1 (HSPA1A) using HepaRG (AID 2283502). The essentials:
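Readout is HSPA1A transcript level by microfluidic qRT-PCR, normalized to three housekeeping genes and analysed for gain or loss of signal relative to 0.5% DMSO. Human HepaRG cultures received test chemicals for 48 h at up to 100 uM.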

Read-out in test [14]: Hypoxia-inducible factor 1-alpha (Homo sapiens) (UniProt Q16665)
Nature of the test: LTEA_HepaRG_HIF1A: Life Technologies and Expression Analysis (LTEA) Assay for Hypoxia-inducible factor 1 (HIF1A) Trancription factor using HepaRG (AID 2283503). A digest of the protocol: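 Differentiated HepaRG cells in serum-free induction medium exposed 48 h, in duplicate, to 8-point half-log series from 100 uM in 0.5% DMSO. HIF1A mRNA measured by TaqMan qRT-PCR, normalized to ACTB/GAPDH/POLR2A, fitted bidirectionally versus DMSO.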

Read-out in test [15]: Cytochrome P450 3A7 (Homo sapiens) (UniProt P24462)
Nature of the test: LTEA_HepaRG_CYP3A7: Life Technologies and Expression Analysis (LTEA) Assay for CYP3A7 using HepaRG (AID 2283492). The essentials: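 CYP3A7 transcript levels were read by TaqMan qRT-PCR on Fluidigm arrays after 48 h chemical exposure of human HepaRG cells, with housekeeping-gene normalisation. Eight half-log concentrations up to 100 uM in 0.5% DMSO were tested in duplicate.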

Read-out in test [16]: Glutathione S-transferase M3 (GSTM3), GSTM3 (gene 2947)
Nature of the test: LTEA_HepaRG_GSTM3: Life Technologies and Expression Analysis (LTEA) Assay for Glutathione S-transferase M3 (GSTM3) using HepaRG (AID 2283501). A digest of the protocol: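 qRT-PCR read-out of GSTM3 transcript, normalized to three housekeeping genes, from human HepaRG cells after 48 h chemical exposure. Eight-point half-log series, top 100 uM, 0.5% DMSO vehicle; gain or loss fitted relative to DMSO baseline.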

Calls of active or inactive are those of the source. How the source made its calls: active means hit-call score of the fitted dose curve at least 0.9, where 1 is the maximum; inactive means score below 0.9.

Chain of Cytochrome P450 3A4 (Homo sapiens) (P08684 whole entry, looked up): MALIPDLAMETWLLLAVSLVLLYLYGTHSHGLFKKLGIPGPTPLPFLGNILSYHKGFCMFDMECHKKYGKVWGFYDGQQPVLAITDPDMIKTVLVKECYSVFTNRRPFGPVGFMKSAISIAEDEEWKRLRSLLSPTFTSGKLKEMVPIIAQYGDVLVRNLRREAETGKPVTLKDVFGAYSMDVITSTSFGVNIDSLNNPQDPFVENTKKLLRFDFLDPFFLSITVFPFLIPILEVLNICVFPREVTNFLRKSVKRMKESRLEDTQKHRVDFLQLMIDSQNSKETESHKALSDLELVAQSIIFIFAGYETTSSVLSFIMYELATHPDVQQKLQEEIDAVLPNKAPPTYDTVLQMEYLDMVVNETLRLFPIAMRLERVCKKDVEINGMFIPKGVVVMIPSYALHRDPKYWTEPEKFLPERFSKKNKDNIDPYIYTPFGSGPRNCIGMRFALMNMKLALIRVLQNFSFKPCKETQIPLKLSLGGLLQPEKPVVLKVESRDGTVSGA
Chain of Hypoxia-inducible factor 1-alpha (Homo sapiens) (Q16665 whole entry, looked up): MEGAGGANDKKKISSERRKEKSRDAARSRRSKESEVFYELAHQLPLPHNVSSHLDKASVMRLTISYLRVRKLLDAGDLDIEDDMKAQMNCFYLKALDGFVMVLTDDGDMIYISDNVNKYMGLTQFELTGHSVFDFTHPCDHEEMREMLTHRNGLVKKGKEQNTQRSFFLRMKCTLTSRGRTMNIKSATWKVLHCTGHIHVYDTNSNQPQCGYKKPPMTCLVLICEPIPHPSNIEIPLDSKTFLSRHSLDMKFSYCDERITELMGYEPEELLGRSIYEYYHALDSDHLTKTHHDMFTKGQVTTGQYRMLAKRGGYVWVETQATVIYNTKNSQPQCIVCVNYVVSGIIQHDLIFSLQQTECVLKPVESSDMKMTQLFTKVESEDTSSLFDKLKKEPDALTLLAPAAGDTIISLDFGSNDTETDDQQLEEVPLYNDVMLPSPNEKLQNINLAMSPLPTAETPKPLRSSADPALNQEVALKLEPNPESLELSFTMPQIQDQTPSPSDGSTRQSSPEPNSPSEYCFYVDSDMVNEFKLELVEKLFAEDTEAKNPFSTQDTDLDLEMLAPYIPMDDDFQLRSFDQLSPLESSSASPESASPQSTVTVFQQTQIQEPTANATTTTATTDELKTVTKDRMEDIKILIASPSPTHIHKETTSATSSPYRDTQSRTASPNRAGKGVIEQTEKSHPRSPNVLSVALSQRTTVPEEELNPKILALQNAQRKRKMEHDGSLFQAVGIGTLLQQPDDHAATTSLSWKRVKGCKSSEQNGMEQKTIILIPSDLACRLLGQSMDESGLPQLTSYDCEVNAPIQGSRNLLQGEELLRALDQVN
Chain of Cytochrome P450 3A7 (Homo sapiens) (P24462 whole entry, looked up): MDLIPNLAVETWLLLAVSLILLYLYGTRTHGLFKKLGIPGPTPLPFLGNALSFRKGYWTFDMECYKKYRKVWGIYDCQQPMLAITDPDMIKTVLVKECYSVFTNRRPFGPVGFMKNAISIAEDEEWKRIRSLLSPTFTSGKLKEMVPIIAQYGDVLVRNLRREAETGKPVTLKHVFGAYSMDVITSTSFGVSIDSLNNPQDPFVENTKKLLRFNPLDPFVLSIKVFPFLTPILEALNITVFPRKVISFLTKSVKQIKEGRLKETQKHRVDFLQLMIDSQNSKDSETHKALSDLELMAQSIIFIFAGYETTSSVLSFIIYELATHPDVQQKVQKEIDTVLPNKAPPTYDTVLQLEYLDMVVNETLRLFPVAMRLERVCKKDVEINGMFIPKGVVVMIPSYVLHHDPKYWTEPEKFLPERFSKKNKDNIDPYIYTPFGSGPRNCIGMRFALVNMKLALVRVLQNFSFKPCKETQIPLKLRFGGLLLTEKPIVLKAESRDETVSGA

For the compound `OCCCBr`, the call (in the test with CYP2C9 (gene 1559); in the test with CYP2E1 (gene 1571); in the test with CYP4A11 (gene 1579); in test [1]; in test [2]; in test [3]) was inactive. For the same compound, the result (in [4]; in test [5]; with CYP3A5 (gene 1577); in test [6]; in test [7]; in test [8]) was inactive. Besides, the outcome in test [9], in [10], in test [11], in test [12], in test [13] and in test [14] was inactive.
In the case of `CCN(CC)N=O`, the result (in the test with CYP2C9 (gene 1559); in the test with CYP2E1 (gene 1571); with CYP4A11 (gene 1579); in test [1]; in test [2]; in test [3]) was inactive. Further, the compound was classed as inactive (in test [5]; in [15]; with CYP3A5 (gene 1577); in [6]; in test [7]; in test [9]). Further, the call in test [10], in test [11], in test [12], in test [16], in [13] and in test [14] was inactive.
`CCCSC(=O)N(CCC)CCC`: the call (with CYP2C9 (gene 1559); in the test with CYP2E1 (gene 1571); with CYP4A11 (gene 1579); in test [1]; in test [2]; in test [3]) was inactive. Also, the compound was called inactive (in test [4]; in test [5]; in the test with CYP3A5 (gene 1577); in test [6]; in test [7]; in test [8]). The result in [9], in [10], in test [11], in [12] and in test [13] was inactive.
The AC50 is the concentration at which the activity in the assay is half-maximal. With `C[C@]12C=CC3=C4CCC(=O)C=C4CC[C@H]3[C@@H]1CC[C@@H]2O`, the concentration at half-maximal activity (AC50) in the test with CYP2C9 (gene 1559) was 50 µM (active); in [1] it was 0.458 µM (active); in test [6], 47.7 µM (active); in [11], 60.9 µM (active); in test [12], 79 µM (active). The compound was called inactive in test [2], in [3], in test [5], in test [9], in [10] and in [16]. Also, the call in test [13] was inactive.
